# Data: PubChem BioAssay AID1347417 (National Center for Advancing Translational Sciences (NCATS), 2020)
# Screen size: about 120,000 compounds; about 5,300 (4.4%) were called active. Roughly 22% stayed inconclusive and do not appear here. The full list was thinned out, with actives kept by preference. A number with no mark means an inactive call. Calls come from the whole dose curve; as a rule, active = well fitted inhibition curve with a large enough effect; inconclusive = small, poorly fitted or top-dose-only effect; inactive = no such curve, though single readings can be large or run the other way.
# Assay: qHTS Primary assay for Inhibitors of Plasmodium falciparum Dd2 growth in vitro; note: nearly all actives have a fitted effect of over 65% in size;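 for activity, negative = inhibition: plate controls were DMSO vehicle for no effect and reference drug for full effect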
# Conditions: P. falciparum Dd2 growth, SYBR Green, 72 h; series mostly up to 28.9 µM; activity, negative = inhibition: at the top concentration
# In short: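 Infected erythrocytes (Dd2, 0.3% parasitemia, 2.5% hematocrit final) are added to compound in RPMI-1640/Albumax II medium, grown 72 h at 37C in low oxygen, then lysed with saponin/Triton-X containing SYBR Green and read by fluorescence.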
# Potency is the fitted concentration of half-maximal effect.
SMILES,"activity, negative = inhibition",Potency,outcome
Cc1ccc(-n2nc3n(c2=O)CCN(C(=O)C(C)(C)C)C3)cc1,0.934% [at 44.1 µM],–,–
Cc1ccc(Nc2nc3ccccc3nc2-n2nc(C)cc2C)c(Cl)c1,34.1%,–,–
COc1ccc(-c2cc(N3CCC(NC(=O)c4cccc(C)c4)CC3)n[nH]2)cc1,–,–,inactive
O=C1OC[C@@H]2CCN(Cc3ccccc3)Cc3ccccc3N12,–,–,inactive [at 44.1 µM]
CCOC(=O)c1ccc(NC(=O)CCS(=O)(=O)c2ccc3c(c2)oc(=O)n3C)cc1,–,–,inactive
CCc1nc2c(c(-c3ccc(OC)cc3)n1)CCN(CC1CCCCC1)CC2,-26.7%,–,–
Cc1ncc2n1C(=O)N(C1CCN(C(=O)c3ccc(Cl)cc3)CC1)C2,14.4%,–,–
N#Cc1ccc(CC(=O)N2CC(CNc3cccnc3)C3(C2)CN(c2ccccc2)C3)cc1 (configuration not stated),-11.1% [at 44.1 µM],–,–
COC(=O)c1c(NC(=O)c2ccccc2)c2cc(NC(C)C)cnc2n1CC1CCCO1 (configuration not stated),4.39%,–,–
CCN(CC)C(=O)C(NC(=O)c1ccc(OC)cc1)C1CCN(C(=O)C(C)C)CC1 (configuration not stated),-18.8%,–,–
COc1ccc(CN2C(=O)CO[C@H]3CN(Cc4cccnc4)C[C@H]32)cc1,-27.4% [at 44.1 µM],–,–
COC[C@@H]1CN(Cc2cnn(C)c2C)C[C@H]1c1nc(C2CC2)no1,-16.5%,–,–
Cc1ccc(-c2nnc(Nc3cccc(Br)c3)c3ccccc23)cc1S(=O)(=O)NCC1CCCO1 (configuration not stated),–,11.2 µM (active),–
COc1ccc(-c2cc([C@H]3CN4CC[C@H]3C[C@@H]4COC(=O)NC(C)C)nc(C)n2)cc1,–,–,inactive [at 44.1 µM]
COCCNC(=O)[C@@H]1C[C@@H](O)CN1C1CCN(C(=O)CCc2ccccc2)CC1,21.1%,–,–
Cc1oc2ccn(Cc3cccc(F)c3)c(=O)c2c1C(=O)NCc1cccnc1,-4.3%,–,–
COc1ccc(OC)c(-c2noc(N3CCN(c4cc(Cl)ccc4C)CC3)n2)c1,–,8.91 µM (active),–
CC(C)c1ccc(NC(=O)Cn2c3ncccc3c(=O)n2-c2ccccc2)cc1,–,–,inactive
COc1ccccc1/C=C/c1nc(C#N)c(NC(C)c2ccccc2)o1 (configuration not stated),–,4.47 µM (active),–
COc1cccc(CCC(=O)N2CCCC2c2nc(C3CCOCC3)no2)c1 (configuration not stated),-2.39%,–,–
Cc1ccc(-c2nc(S(=O)(=O)c3ccc(C)cc3)c(N3CCCCCC3)o2)cc1,-8.72%,–,–
COC(=O)CCNC(=O)C1c2ccccc2C(=O)N(CC(C)C)C12CCCC2 (configuration not stated),-6.26%,–,–
COCCNS(=O)(=O)c1cc(-c2nn3c(C)nnc3c3ccccc23)ccc1C,-3.2%,–,–
CCOc1ccc(C(=O)N2CCN(CCc3ccccn3)CC2)cc1,–,2.82 µM (active),–
C[C@H](O)c1onc(-c2ccc(F)cc2)c1C(=O)N1CCC1,-2.21% [at 44.1 µM],–,–

SMILES,"activity, negative = inhibition",Potency,outcome
CN(C1CCc2nn(C)c(=O)n2CC1)S(=O)(=O)c1ccc2c(c1)OCCO2 (configuration not stated),–,–,inactive
FC(F)(F)CN1C2CCC1CN(c1cncc(Cl)n1)C2,4.15%,–,–
CCOc1ccccc1C(=O)Nc1ccc2c(c1)N(C)C(=O)c1ccccc1S2,-8.57%,–,–
Cc1cccc2nnc(N3CCN(C(=O)c4ccc(F)c(F)c4)CC3)n12,-14.3%,–,–
COc1cccc(N2C(=O)NC(=NC3CCCCC3)C23CCN(CC2CC2)CC3)c1,-3.09%,–,–
O=C(c1ccoc1)N1CCC(N2CC3CC(C2)[C@H]2CCCC(=O)N2C3)CC1 (some centres not stated),-7.89%,–,–
Cc1ccc2c(c1)N1C(=O)OC[C@@H]1CCN(C(=O)c1ccno1)C2,20.7% [at 44.1 µM],–,–
COc1cc2nc(NCC(C)c3ccccc3)n3nc(-c4ccccc4)nc3c2cc1OC (configuration not stated),–,3.55 µM (active),–
Cc1ccc(S(=O)(=O)c2c(Nc3cccc(Cl)c3)sc(C(=O)c3ccc4c(c3)OCO4)c2N)cc1,–,7.94 µM (active),–
Cc1ccc(C(=O)NC[C@H]2C[C@@H]3CCN2C[C@@H]3c2cc(-c3ccco3)nc(C)n2)cc1,–,3.55 µM (active),–
COc1ccc(N2CCN(C(=O)COc3ccc(NC(C)=O)cn3)CC2)cc1,-22.7%,–,–
COc1ccc(C2Sc3ccccc3NC3=C2C(=O)c2ccccc23)c(OC)c1OC (configuration not stated),–,0.316 µM (active),–
O[C@@H]1C[C@@H](c2nc(Cc3ccc(F)cc3Cl)no2)N(Cc2ncc[nH]2)C1,–,–,inactive
Cc1ccc(-c2nnc(Nc3ccc(OCC(N)=O)cc3)c3ccccc23)cc1S(=O)(=O)NCC1CCCO1 (configuration not stated),–,1.12 µM (active),–
CCOC(=O)c1c(C)oc2nc(C)nc(N3CCN(c4ccc(OC)cc4)CC3)c12,–,10 µM (active),–
COc1ccc(N2CC(C(=O)N3CCSCC3)CC2=O)cc1Cl (configuration not stated),-6.82%,–,–
CCOC(=O)C1CCN(c2nc3c(S(=O)(=O)c4ccc(CC)cc4)nnn3c3ccc(Cl)cc23)CC1,–,–,inactive
CCC(CC)C(=O)N1CC(C(=O)N(C)C)C2(CCOCC2)C1 (configuration not stated),0.16%,–,–
N#Cc1ccc(S(=O)(=O)NC2CCc3nn(CC4CC4)c(=O)n3CC2)cc1 (configuration not stated),5.54%,–,–
N#Cc1cccc(CN2C[C@H](O)C[C@H]2c2nc(-c3ccccn3)no2)c1,9.29% [at 44.1 µM],–,–
Cc1ccc2cc(CCC(=O)O)c(=O)[nH]c2c1,9.25%,–,–
CN(CCCn1cccn1)C(=O)C1CCN(C(=O)C2CCCC2)CC1,-0.759%,–,–
O=C(c1cc2cccnn2n1)N1CCOCC1,12.2% [at 44.1 µM],–,–
CCc1nc2c(=O)n(CC(=O)NCc3ccc(Cl)cc3)nc(C)c2s1,-13.1%,–,–
O=C1CC2CCN(Cc3cccnc3)CC2CCN1 (configuration not stated),9.65% [at 44.1 µM],–,–

SMILES,"activity, negative = inhibition",Potency,outcome
COc1ccc(C2Cn3nnc(-c4noc(-c5ccccc5)n4)c3CO2)cc1 (configuration not stated),–,–,inactive
NC(=O)Cn1ccc2cc(OCC3CCN(c4cnccn4)CC3)cnc21,–,–,inactive [at 44.1 µM]
O=C(NCc1ccc(F)cc1)c1nc(-c2ccccc2)c2ccccn12,–,11.2 µM (active),–
O=C1CC(c2ccccc2)N(Cc2ccncc2)CCCN(Cc2cccnc2)CCN1 (configuration not stated),–,4.47 µM (active),–
Cc1cccc(C(=O)N2CCC(Oc3ccc(-c4noc(C(C)C)n4)cc3)C2)c1 (configuration not stated),27.3% [at 5.79 µM],–,–
COc1ccc(Cl)cc1C(=O)N1CCN(c2cc(C(F)(F)F)nc(C)n2)CC1,-20.6%,–,–
O=C(NCc1cccnc1)C1CCN(c2nc(-c3ccccc3)nc3c2CCC3)CC1,-6.78%,–,–
COCCOCC(=O)N1CCCC(c2nc(-c3ccccc3)no2)CCNC(=O)CC1 (configuration not stated),24.6%,–,–
CCCN(CCC)CCCNC(=O)Cn1ncc2c3ccccc3n(Cc3ccccc3)c2c1=O,–,5.01 µM (active),–
COc1ccc(CNC(=O)c2cccc3c2CCN3C(=O)c2ccc(F)cc2)cc1OC,–,–,inactive
COc1cccc(-c2cc(C(=O)N3CCC(c4nn(C)c(=O)n4C(C)C)CC3)[nH]n2)c1,–,–,inactive
CS(=O)(=O)N1CCCN(C(=O)CN2CCCCCC2)CCNC(=O)CC1c1ccccc1 (configuration not stated),-8.48%,–,–
CCN1CC2(CCN(C(=O)c3cc4c(nc3OC)CCC4)CC2)OC1=O,6%,–,–
CC(C)c1nnsc1CN1CCn2nc(CCC(=O)N3CCCC3)cc2C1,-17%,–,–
CNC(=O)[C@@H]1CN(C(=O)c2ccc3ccccc3n2)C[C@H]1COC,0.257%,–,–
O=C(c1cc(F)ccc1F)N1CCCC(n2cc(-c3nc(C4CC4)no3)nn2)C1 (configuration not stated),-18.1%,–,–
CCOC(=O)c1c(NC(=O)Cc2coc3ccc(CC)cc23)sc2c1CCC2,6.52%,–,–
CCc1nc(-c2ccc(OC3CCN(C(=O)Cc4c[nH]c5ccccc45)C3)cc2)no1 (configuration not stated),2.05% [at 5.79 µM],–,–
COc1ccc(NC(=O)Cn2c(=O)n(-c3ccccc3)c(=O)c3c2cc(C)n3C)cc1,64.6%,–,–
O=C(CN1C(=O)COc2ccc(S(=O)(=O)N3CCOCC3)cc21)N1CCN(c2cccc(Cl)c2)CC1,-25.6%,–,–
CN(CC1CCOC1)C(=O)c1ccc(F)cc1F (configuration not stated),–,–,inactive [at 5.79 µM]
CCOC(=O)c1c(NC(=O)c2ccc(S(=O)(=O)N(CC)CC)cc2)sc2c1CCCCC2,–,–,inactive
CC(C)OCC(=O)N1CCN(c2nc(-c3ccccc3)nc3c2CCC3)CC1,–,12.6 µM (active),–
Nc1nc2c(s1)C(c1ccccc1)CC(=O)N2 (configuration not stated),-11.5%,–,–
CCOC(=O)c1ccc(NC(=O)C2CC(=O)N(c3ccc(C(C)C)cc3)C2)cc1 (configuration not stated),10.8%,–,–

SMILES,"activity, negative = inhibition",Potency,outcome
COc1nccnc1NC1CCN(C(=O)CCc2c(C)noc2C)CC1,30.5% [at 5.79 µM],–,–
Cc1cc(OC2CN([S+](=O)([O-])c3cccs3)C2)ccc1F,2.46% [at 44.1 µM],–,–
Cc1cc(C(=O)NCC2Cn3cccc3C(=O)N2C)nn1C (configuration not stated),-22.3%,–,–
CCOc1ccc(C2Cn3nnc(-c4nc(-c5cccc(F)c5)no4)c3CO2)cc1 (configuration not stated),–,–,inactive; activator; fitted 1.7783 uM
O=C(Nc1ccccc1)[C@H]1CN2CCC1C[C@@H]2Cn1cc(CO)nn1 (some centres not stated),–,–,inactive [at 44.1 µM]
Cc1ccsc1CN1CCCCCNC(=O)[C@@H]2CCC[C@@H]21,–,–,inactive
Cn1nccc1CN1CC(Oc2ccc(F)c(F)c2)C1,–,–,inactive [at 44.1 µM]
Cc1ccccc1N(C)C1CN(Cc2cccc3ccccc23)C1,–,10 µM (active),–
CC(C)Cn1c(-c2ccc(S(=O)(=O)N3CCOCC3)cc2)csc1=Nc1cc(Cl)ccc1Cl,–,10 µM (active),–
CCCCN(C)CCNC(=O)C1CCCN(S(=O)(=O)c2cccc3nsnc23)C1 (configuration not stated),–,5.01 µM (active),–
Cc1ccc(S(=O)(=O)NC[C@H]2C[C@@H]3CCN2C[C@@H]3CN2CCN(c3ncccn3)CC2)cc1,–,–,inactive
COc1ccccc1C(=O)Nc1ccc2c(c1)CN(Cc1ccccc1)C(=O)C(C)O2 (configuration not stated),–,–,inactive
COc1ccc(N2C(=O)CSC23CCN(C(=O)c2ccc(C)cc2)CC3)cc1,-11.5%,–,–
CCOC(=O)c1ccc(N2C(=O)c3n[nH]c(C)c3C2c2ccc(O)c(OC)c2)cc1 (configuration not stated),-22.2%,–,–
COc1cccc(SCC(=O)NCc2cc3n(n2)CCNC3)c1,-6.36%,–,–
CN1CCC(N2CC[C@H](c3nc4ccccc4s3)C2)CC1,-17.2% [at 44.1 µM],–,–
COc1cccc(NC(=O)c2c(OC)cc(=O)n3c2CCCC3)c1,–,–,inactive
COc1ccc(Cl)cc1S(=O)(=O)N1CCCC(CNC(=O)c2ccco2)C1 (configuration not stated),-19.5%,–,–
CCCCS(=O)(=O)c1oc(-c2cccs2)nc1S(=O)(=O)c1ccccc1,–,10 µM (active),–
Cc1ccc(C2CC(=O)Nc3c2c(C2CC2)nn3C)c(C)c1F (configuration not stated),-20.9%,–,–
CCC(C)N1Cc2cc(NC(=O)c3ccc([N+](=O)[O-])cc3)ccc2OCC1=O (configuration not stated),–,–,inactive
COc1cc2c(cc1Oc1cccc(N(C)C)c1)NC(=O)C21CCN(c2cnccn2)CC1,–,0.891 µM (active),–
